# Compound activity as filed in PubChem BioAssay.
# NOD2-RIPK2 inh – NOD2-RIPK2 binding disruptors in cells, primary screen, fluorescence, CHO cells, BLA complementation. CCF4 ratio. Receptor-interacting serine/threonine-protein kinase 2 (Homo sapiens), O43353. AID 624267, 2012. 360,000 tested, 0.38% active. inhibition, % at 4.98 µM; in the data active = inhibition above about 21%;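 note: 0% = vehicle only and 100% = reference blocker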
# TLR4 MyD88 comp – inhibitors of TLR4-MyD88 association in cells, primary screen, cell-based, HeLa CL3-4, BLA complementation, FRET ratio; 200,000 tested, 0.18% active; HeLa CL3-4 TLR4/MyD88 BLA complementation; inhibition, % at 8.4 µM; Toll-like receptor 4 (Homo sapiens) + Myeloid differentiation primary response protein …; in the data active = inhibition above about 25%;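 note: 0% = vehicle and 100% = reference inhibitor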
# Neddylation inh – inhibitors of cullin neddylation, primary screen, biochemical, TR-FRET, uHTS, NAE and Ubc12. NEDD8-conjugating enzyme Ubc12 (Homo sapiens) + NEDD8-activating enzyme E1 regulatory …. inhibition, % at 25 µM. 360,000 tested, 0.58% active. AID 651699, 2012; in the data active = inhibition above about 36%
# TLR9-MyD88 block – inhibitors of TLR9-MyD88 association in cells, primary screen, cell-based, CHO, BLA complementation, fluorescence; inhibition, % at 4.98 µM; CCF4 FRET ratio; AID 504734, 2011; 340,000 tested, 0.21% active;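 active = inhibition above the mean over all tested compounds plus 3 SD, cut at about 21% in these data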;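 note: 0% = DMSO only wells and 100% = clavulanate BLA inhibitor control wells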
# GC-A act – GC-A stimulated cGMP production enhancers – HEK293 GC-A cells, cGMP TR-FRET, EC30 ANP, primary screen. Atrial natriuretic peptide receptor 1 (Homo sapiens), P16066. 0% at EC30 ANP, 100% saturating ANP. activation, % at 10 µM. 370,000 tested, 0.14% active. AID 1671463, 2021; in the data active = activation above about 40%
# GC-B act – human GC-B receptor activators, primary screen, HEK293 GC-B cells, cGMP TR-FRET, EC30 CNP; Atrial natriuretic peptide receptor 2 (Homo sapiens), P20594; 0% at EC30 CNP, 100% saturating CNP; activation, % at 10 µM; 370,000 tested, 0.11% active;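 active = activation at 10 µM reaching about 35% in either raw or pattern-adjusted values, limit read from the data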
# TLR9-MyD88 conf – TLR9-MyD88 association inhibitors, retest, confirmation, cell-based, CHO, BLA complementation, fluorescence, triplicate; shares compounds with TLR9-MyD88 block; CCF4 FRET ratio; inhibition, % at 4.98 µM; 680 tested, 51% active;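 active = mean inhibition across three repeats above about 21% taken from the earlier screen, limit read from the data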;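 note: blue over green emission ratio reports constitutive TLR9 MyD88 association via BLA complementation; 0% = DMSO vehicle wells and 100% = clavulanate BLA inhibitor wells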
# Target sequence (Q9NR96 whole entry, looked up): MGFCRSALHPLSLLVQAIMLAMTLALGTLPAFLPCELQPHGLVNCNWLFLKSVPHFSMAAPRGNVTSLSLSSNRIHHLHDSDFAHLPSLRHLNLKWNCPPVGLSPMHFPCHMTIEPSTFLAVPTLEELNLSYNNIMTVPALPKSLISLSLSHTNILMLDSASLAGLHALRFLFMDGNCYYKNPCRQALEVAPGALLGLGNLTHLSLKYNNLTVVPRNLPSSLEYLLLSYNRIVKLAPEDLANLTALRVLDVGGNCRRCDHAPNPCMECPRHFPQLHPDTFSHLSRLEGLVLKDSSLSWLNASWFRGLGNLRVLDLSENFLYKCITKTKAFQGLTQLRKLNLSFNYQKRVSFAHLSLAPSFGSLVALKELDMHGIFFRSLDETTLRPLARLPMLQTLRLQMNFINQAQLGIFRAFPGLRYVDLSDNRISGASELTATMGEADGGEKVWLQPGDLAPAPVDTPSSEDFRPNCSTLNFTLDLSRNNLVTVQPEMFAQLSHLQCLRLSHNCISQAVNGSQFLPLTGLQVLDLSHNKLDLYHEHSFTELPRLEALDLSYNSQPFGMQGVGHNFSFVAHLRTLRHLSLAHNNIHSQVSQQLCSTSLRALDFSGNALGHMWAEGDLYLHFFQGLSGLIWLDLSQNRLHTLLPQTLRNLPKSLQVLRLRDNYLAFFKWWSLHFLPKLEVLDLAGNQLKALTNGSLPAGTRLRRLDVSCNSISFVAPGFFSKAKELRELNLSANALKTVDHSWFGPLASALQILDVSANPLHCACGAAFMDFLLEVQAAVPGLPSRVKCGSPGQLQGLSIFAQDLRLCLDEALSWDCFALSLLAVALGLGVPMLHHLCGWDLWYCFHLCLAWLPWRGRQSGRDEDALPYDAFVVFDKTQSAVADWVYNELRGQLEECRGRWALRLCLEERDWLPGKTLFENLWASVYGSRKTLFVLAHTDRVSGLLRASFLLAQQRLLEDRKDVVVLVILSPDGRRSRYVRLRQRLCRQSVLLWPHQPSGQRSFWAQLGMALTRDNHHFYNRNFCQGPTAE
# BLA counter-1 – beta-lactamase reporter inhibitors in CHO cells, artefact control for TLR9-MyD88 binding inhibitor project, cell-based, fluorescence; shares compounds with TLR9-MyD88 block; CHO-BLA cells, CCF4 FRET ratio, BLA reporter; inhibition, % at 4.98 µM; 680 tested, 7% active;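 active = mean inhibition above a 50% cutoff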;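 note: counterscreen of TLR9-MyD88 hits on CMV-driven BLA in CHO-K1 cells; 0% = DMSO alone and 100% = clavulanate blocking BLA; higher means less blue over green ratio so more BLA blockade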
# TLR9 CHO cytotox – CHO cell viability loss – luminescence, single concentration, cytotoxicity control for TLR9-MyD88 binding inhibitor project; shares compounds with TLR9-MyD88 block; TLR9-MyD88 CHO cells cytotoxicity; inhibition, % at 4.98 µM; 680 tested, 39% active; AID 588336, 2011; in the data active = inhibition above about 11%
# NOD2 RIPK2 conf – NOD2-RIPK2 binding disruptors, retest, confirmation, fluorescence, CHO cells, BLA complementation, triplicate; shares compounds with NOD2-RIPK2 inh; CCF4 FRET; inhibition, % at 4.98 µM; 1,200 tested, 70% active;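 active = mean inhibition across replicates above a set limit taken from the earlier primary screen, cut at about 21% in these data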;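 note: 0% = DMSO-only wells and the high end = clavulanate BLA-blocked wells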
# BLA counter-2 – NOD2-RIPK2 counterscreen BLA reporter activity; inhibition, % at 4.98 µM; CHO BLA reporter, CCF4 FRET ratio; AID 624371; shares compounds with NOD2-RIPK2 inh; 1,200 tested, 57% active;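 active = mean inhibition above the low-control mean inhibition plus three low-control SD, cut at about 11% in these data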;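 note: 0% = DMSO only wells and 100% = clavulanate high control wells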
# The depositor's hits bear a star; x = not tested or not shown. Compounds with a hit are over-represented: about 1.2% of the library has one in this group of screens.
SMILES,NOD2-RIPK2 inh,TLR4 MyD88 comp,Neddylation inh,TLR9-MyD88 block,GC-A act,GC-B act,TLR9-MyD88 conf,BLA counter-1,TLR9 CHO cytotox,NOD2 RIPK2 conf,BLA counter-2
COc1ccc(-c2cc3ccc(O)cc3oc2=O)cc1,39*,x,16,21*,15,-8,17,26,1,43*,52*
COc1cc(/C=C/c2ccc3c(Br)cc(Br)c(O)c3n2)ccc1O,34*,x,-11,26*,-3,-16,28*,29,49*,45*,55*
COc1cc(/C=C2\Oc3cc(O)ccc3C2=O)ccc1O,44*,x,12,31*,7,-10,15,19,-2,43*,47*
COc1cc(/C=N/NC(=O)c2cc(-c3ccco3)nc3ccccc23)cc(OC)c1O,0,x,-6,3,-7,-4,x,x,x,x,x
OCCN(CCO)c1nc(N2CCCCC2)c2nc(N(CCO)CCO)nc(N3CCCCC3)c2n1,36*,10,x,25*,-1,2,16,20,2,47*,51*
CCCCCCSc1cc(-c2nc3cnccn3c2NCCCC)ccc1OC,44*,x,x,41*,x,x,26*,29,14*,40*,52*
Cn1c(C(=O)NCCCN2CCN(c3ccccc3F)CC2)cc2c(=O)[nH]c3ccccc3c21,1,-10,23,2,-38,-10,x,x,x,x,x
O=C(N/N=C\c1c[nH]c2ccccc12)c1ccc(O)cc1,3,x,6,21*,-5,-7,0,0,1,x,x
CC(C)NC(=O)c1cc2c(=O)n3ccccc3nc2s1,6,x,2,9,10,-2,x,x,x,x,x
Cc1ccc(-c2nc3ccc(Cl)cn3c2Cc2cccc(F)c2)cc1,-3,x,-30,x,12,15,x,x,x,x,x
Cc1ccsc1/C=C1\Oc2cc(O)ccc2C1=O,50*,x,14,25*,12,3,16,21,1,40*,52*
Clc1ccc2nc(N3CCNCC3)nc(-c3ccccc3)c2c1,37*,19,x,24*,-46,-11,16,29,-1,38*,52*
COC(=O)[C@]12C[C@H](CC(=O)NCc3ccc(C)o3)C(=O)N(CCC3=CCCCC3)C1=C[C@H](C1CCCC1)O[C@@H]2C,x,x,x,x,-3,-5,x,x,x,x,x
O=C(Sc1cccc2cccnc12)c1ccccc1Br,39*,x,4,24*,10,7,22*,15,98*,41*,17*
Cc1ccc2c(c1)C1CS(=O)(=O)N(CC(C)C)CN1C2 (configuration not stated),x,x,x,x,2,1,x,x,x,x,x
O=C(N/N=C/c1ccc[nH]1)c1ccc(O)cc1,-8,3,0,4,-5,-3,x,x,x,x,x
COC(=O)C12C=C3CC(c4ccc(C)s4)=C3C(=O)N1Cc1[nH]c3ccccc3c1C2 (configuration not stated),x,x,x,x,2,11,x,x,x,x,x
